Pf growth 96h – P. falciparum growth inhibition at 96 hours. P. falciparum luciferase reporter growth, 96 h. Potency, µM (titrated, usually from 28.7 µM), for inactives: top-dose activity change, negative = inhibition, hits mostly inhibitors. 320,000 compounds, 6.9% hits; active = well fitted inhibition curve with a large enough effect; inconclusive = small, poorly fitted or top-dose-only effect, or another doubt; inactive = no such curve, though single readings can be large or run the other way; also: % is scaled to controls: 0 for no effect and ±100 for the full control effect
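P. falciparum expressing integrated firefly luciferase grown in erythrocytes (2% hematocrit, 0.05% parasitemia final) with compounds for 96 hours at 37 C, 5% CO2. Growth inhibition read as loss of luminescence after adding luciferase detection reagent.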
SARS PLpro yeast – inhibitors of SARS-CoV papain-like protease in yeast. Potency, µM (doses to about 32.9 µM), for the others: at the highest dose activity, positive = growth rescue, hits mostly activators. S. cerevisiae expressing SARS-CoV PLpro, growth rescue. 330,000 compounds, 0.19% hits; also: 0% is about no effect; nearly all actives have a fitted effect of over 55% in size
NS1 function inh – inhibitors of influenza NS1 protein function | Potency, µM (titrated, usually from 46.1 µM), for inactives: at the highest dose activity, positive = more growth | 270,000 compounds, 0.4% hits | AID 2326; also: actives are rising curves; nearly all actives have a fitted effect of over 50% in size
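Compounds were scored for reversing the slow growth caused by influenza A NS1 in S. cerevisiae, measured by optical density at 600 nm. Assay medium contained 2% galactose at pH 6.0; NS1-free yeast of the same strain were the positive control.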
RE007 growth inh – less growth of the S. pombe RE007 Vpr strain; Potency, µM (titrated, usually from 92.2 µM), inactives show at the top dose activity change, negative = less growth, actives largely listed as inhibitors; 360,000 compounds, 0.21% hits; AID 651644; S. pombe RE007 Vpr strain, BacTiter-Glo ATP luminescence, 24 h; active = well fitted falling curve with a large enough effect; inconclusive = small, poorly fitted or top-dose-only effect; inactive = no such curve, though single readings can be large or run the other way; also: % is scaled to controls: 0 for no effect and ±100 for the full control effect; nearly all actives have a fitted effect of over 50% in size
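Fission yeast RE007 carrying one integrated HIV-1 vpr copy, seeded at OD 0.01 in PMG+AL medium with 23 nL pinned compound. Grown 24 h at 30 degrees; viability read by BacTiter-Glo luminescence after 5 min.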
Pf growth 48h – P. falciparum growth inhibition at 48 hours (one generation). P. falciparum luciferase growth in erythrocytes, 48 h. Potency, µM (top dose mostly 28.7 µM), inactives show top-dose activity change, negative = inhibition, hits mostly inhibitors. 310,000 compounds, 5.9% hits. AID 504832; active = well fitted inhibition curve with a large enough effect; inconclusive = small, poorly fitted or top-dose-only effect, or another doubt; inactive = no such curve, though single readings can be large or run the other way; also: % is scaled to controls: 0 for no effect and ±100 for the full control effect
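First compound was added to culture medium, then infected red cells at 0.1% parasitemia and 2% hematocrit (final). After incubation at 37 C under 5% CO2, luciferase detection reagent was dispensed and light output recorded.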
* marks the source's active call; other numbers are inactive results; ? = inconclusive; . = no result shown; [ ] = dose if it differs, or a comment. This is a sample that favours compounds with a hit; in the whole collection about 9.5% have one here. Unless noted, calls follow the shape of the full dose curve. Potency is read from the fitted curve at half-maximal effect.

SMILES	Pf growth 96h	SARS PLpro yeast	NS1 function inh	RE007 growth inh	Pf growth 48h
N#Cc1ccc(CN2C(=O)NC3(CCCCCC3)C2=O)cc1	20%	-3%	9%	10%	14%
CCNC(=O)C1(C)CCCN1C(=O)c1cnc2ccccc2n1 (stereo not drawn)	.	.	.	-2%	.
CCN(CC)S(=O)(=O)c1cccc(C(=O)NC(C(=O)Nc2nnc(C3CC3)s2)C(C)C)c1 (stereo not drawn)	8.3µM*	-4%	-80%	3%	?
C=CC(=O)NC(NC(=O)C=C)c1ccccc1F	9.3µM*	0%	-2%	8%	?
O=C1Nc2c(c(=O)[nH]c(=O)n2Cc2ccccc2)C1(NS(=O)(=O)c1ccccc1)C(F)(F)F (stereo not drawn)	15µM*	1%	0%	1%	76%
CC1CCN(S(=O)(=O)c2ccc(C(=O)NCc3ccco3)cc2)CC1	0%	-1%	-1%	3%	2.1µM*
C=C[C@]1(C)C[C@@H](OC(=O)CSCCN(CC)CC)[C@]2(C)C(C)CC[C@]3(CCC(=O)[C@H]32)[C@@H](C)[C@@H]1O (stereo partly drawn)	2.1µM*	.	.	-9%	13µM*
CC1(C)NC(=O)N(CC(=O)Nc2cc(S(=O)(=O)N3CCOCC3)ccc2N2CCOCC2)C1=O	7.4µM*	-1%	.	.	19%
CCc1nc2ccc(C(=O)NCCCn3ccnc3)cn2c1N(C)C(=O)COc1ccccc1	.	.	.	3%[18.4 µM]	.
CCN(CC)CCNC(=O)c1sc2nc(-c3ccccc3)cn2c1C	?	-2%	1%	4%	-9%
CC1CC(N(C(=O)c2ccccc2Cl)c2ccccc2)c2ccccc2N1 (stereo not drawn)	12µM*	-8%	8%	18%	?
Cc1ccc(-n2c(-c3ccc(Cl)cc3)c[n+]3c2CCC3)cc1	0.1µM*	0%	1%	10%	0.26µM*
O=C(c1ccc(S(=O)(=O)Cc2cc(F)ccc2F)c([N+](=O)[O-])c1)N1CCCCC1	72%	3%	-3%	7%	15µM*
C/C(=N\NC(=O)c1ccc2nc[nH]c2c1)c1ccc([N+](=O)[O-])cc1	-18%	1%	4%	.	16%
COc1c2ccccc2c(OC)c2ccccc12	15µM*	-3%	.	-26%	3%
COc1ccc(-c2csc3ncnc(N4CCN(c5cccc(OC)c5)CC4)c23)cc1	?	-3%	11%	-15%	?
CCN(CC)S(=O)(=O)c1cccc(C(=O)N[C@H](C(=O)Nc2nc3ccc(F)cc3s2)C(C)C)c1	2.6µM*	11%	1%	-13%	13µM*
CCOc1ccc2nc(NC(=O)c3ccco3)sc2c1	-25%	-15%	-29%	?	199%
c1ccc(CN2CCN(c3nc(-c4ccccc4)nc4ccccc34)CC2)cc1	.	7%	3%	0%	3.3µM*
O=c1[nH][nH]c2c1[C@H](CCc1cccc(Cl)c1)O[C@H](C1CCCC1)C2	.	.	.	10%	.
CCOC(=O)c1c(NC(=O)CSc2nc3cc(Cl)ccc3c(=O)n2Cc2ccco2)sc(C(=O)N(C)C)c1C	4.1µM*	-11%	29%	1%	5.9µM*
CC1CCN(CCc2nc3cc(NC(=O)COc4ccc(Cl)cc4)ccc3n2C)CC1	3.3µM*	-8%	-8%	-3%	?
Cc1nnc(SC(C)C(=O)Nc2ccc3c(c2)OCCO3)s1 (stereo not drawn)	10µM*	-6%	-7%	-2%	8%
O=Cc1cn(Cc2ccc(Br)cc2)c2ccccc12	20%	-4%	-4%	18%	7%
CCCOc1ccc(NC(=O)c2cc3cc(C)ccc3[nH]2)cc1	12µM*	-5%	5%	-14%	-10%
COc1cc(OC)c2c(-c3ccccc3)cc(=O)oc2c1C(CCN1CCCC(C)C1)c1ccc2c(c1)OCO2 (stereo not drawn)	?	3%	-3%	-2%	12µM*
COc1ccc(C(=O)Nc2ccccc2C(=O)NC(Cc2c[nH]c3ccccc23)C(=O)O)cc1 (stereo not drawn)	-27%	2%	-8%	9%	?
CC(C(=O)O)N(c1ccccc1Cl)S(C)(=O)=O (stereo not drawn)	55%	1%	.	7%	?

Screening data: PubChem BioAssay, National Center for Advancing Translational Sciences (NCATS)
